Experimental data as given in PubChem BioAssay AID435005 (Broad Institute, 2010).
The whole screen tested about 300,000 compounds, of which about 2,400 (0.8%) were called active.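 The calls were made as follows: active = Every replicate reaches about 75%, or at least half do and their mean reaches it too (limit read from the data); inconclusive = At least half of replicates reach the limit but their mean does not; inactive = Under half of replicates reach the limit.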 The entries come from a sample that favours actives as a whole.

Assay: inhibitors of cytokine-induced beta cell apoptosis, primary screen, luminescence (AID 435005);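 also: 0% = cytokine-treated negative control wells and 100% = positive control rescue; higher means more ATP so stronger rescue from cytokine killing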
Conditions: INS-1E cytokine-induced death, ATP luminescence, 48 h; hits give high values; percent of positive-control rescue, neutral wells zero; concentration not given here

| SMILES | protection from apoptosis |
| --- | --- |
| Oc1ccc(/C=N/Nc2nc(-c3ccccc3F)nc3ccccc23)c(O)c1 | 91.3% (active) |
| COc1ccccc1S(=O)(=O)NCc1ccc(C(=O)N(C)Cc2ccc(F)cc2)cc1 | -4.62% (inactive) |
| COc1ccc(Cc2nnc(N/N=C/c3ccccc3O)[nH]c2=O)cc1OC | 85.2% (active) |
| O=C(NC1CCCC1)C(=O)c1c[nH]c2ccccc12 | -2.17% (inactive) |
| CN(C)C(=O)COC(=O)c1cccc(S(=O)(=O)N2CC3(C)CC2CC(C)(C)C3)c1 (stereo not drawn) | -3.78% (inactive) |
| CN(C)CCNC(=O)c1[nH]nc2c1CCc1ccccc1-2 | -8.17% (inactive) |
| Cc1ccc(OCc2cc(C(=O)N(C)CCc3ccccc3)no2)cc1C | -0.126% (inactive) |
| Cc1cccc(C(=O)NNC(=O)c2cccc([N+](=O)[O-])c2)c1 | -5.35% (inactive) |
| O=C(NCC#CCSc1nnc(-c2cccc3ccccc23)o1)c1cccs1 | 109% (active) |
| CCCCCCSc1ccc(-c2nc3ccc(Cl)cn3c2NCc2ccccc2)cc1 | -14.3% (inactive) |
| COc1cc2nc(Cl)nc(NCCO)c2cc1OC | -1.61% (inactive) |
| CNS(=O)(=O)c1ccc(C(=O)NCC(=O)NCCc2ccc3c(c2)OCCO3)cc1 | -2.22% (inactive) |
| O=C1C=C(c2cc(C(F)(F)F)cc(C(F)(F)F)c2)C[C@@H](c2ccc3c(c2)OCO3)C1 | 7.25% (inactive) |
| CC(=O)c1c(C)oc2ccc(NS(=O)(=O)c3ccc(C(=O)O)cc3)cc12 | -1.56% (inactive) |
| CSc1ncccc1C(=O)NCC(c1ccco1)N1CCCCC1 (stereo not drawn) | -20.2% (inactive) |
| NS(=O)(=O)c1ccc(CNC(=S)NC(=O)c2ccco2)cc1 | 2.51% (inactive) |
| Cc1ccc(NC(=O)C2CCC(C(C)(C)C)CC2)cc1S(=O)(=O)N1CCOCC1 (stereo not drawn) | 6.89% (inactive) |
| O=C(c1cccnc1)N(c1cc2sc(=O)oc2c2ccccc12)S(=O)(=O)c1ccccc1 | 81.4% (active) |
| CCn1nc(C(=O)Nc2ccc(N3CCOCC3)cc2)c2ccccc2c1=O | -0.317% (inactive) |
| CC1Cc2ccccc2N1C(=O)CSc1nc2ccccc2o1 (stereo not drawn) | 104% (active) |
| O=C(Cc1nc2ccccc2[nH]c1=O)c1ccc(Cl)cc1 | -0.338% (inactive) |
| COc1cc(NS(=O)(=O)c2ccc(NC(C)=O)cc2)cc(OC)c1 | 25.4% (inactive) |

| SMILES | protection from apoptosis |
| --- | --- |
| Cc1ccc(NS(=O)(=O)c2ccc(C(C)C)cc2)cc1S(=O)(=O)N1CCOCC1 | 4.91% (inactive) |
| C=CC[C@H](CC(=O)NCCO)C(=O)N[C@@H](COC(=O)[C@@H](CC=C)Cc1ccc(F)cc1)Cc1c[nH]c2ccccc12 | 6.33% (inactive) |
| O=C(CN1C(=O)NC2(CCCC2)C1=O)Nc1cc(C(F)(F)F)ccc1N1CCOCC1 | 1.66% (inactive) |
| COc1ccc(C(=O)COC(=O)C(O)c2ccccc2)c(OC)c1 (stereo not drawn) | -0.354% (inactive) |
| COC(=O)C1=C(C)NC(=S)NC1c1ccc(OCC(=O)N2CC(C)OC(C)C2)c(OC)c1 (stereo not drawn) | 0.55% (inactive) |
| CS(=O)(=O)c1ccc2nc(NC(=O)c3ccc(N4CCCC4=O)cc3)sc2c1 | 2.56% (inactive) |
| CCOC(=O)C1=C(c2ccc(OC)cc2)C(=O)c2ccccc2C1=O | 130% (active) |
| CSc1ncc(Sc2ccccc2)c(C(=O)O)n1 | -2.15% (inactive) |
| O=C(N[C@@H]1C/C=C\C[C@@H](CC(=O)N(CCO)Cc2ccccc2)C(=O)N[C@H](Cc2ccccc2)COC1=O)OCC1c2ccccc2-c2ccccc21 | 50.5% (inactive) |
| N#Cc1cccc(Nc2c3c(nc4ccccc24)CCCC3)c1 | 10.5% (inactive) |
| CCOc1ccc(NS(=O)(=O)c2ccc(Cl)c(C(=O)N(C)Cc3cccnc3)c2)cc1 | 5.11% (inactive) |
| CC1CCCCC1NC(=O)COc1ccc(C#N)cc1 (stereo not drawn) | 0.693% (inactive) |
| Cc1onc(-c2c(F)cccc2Cl)c1C(=O)OCC(=O)N1C(C)CCCC1C (stereo not drawn) | 1.7% (inactive) |
| COc1ccc(S(=O)(=O)N(C)C[C@H]2Oc3c(NC(=O)Nc4ccc5c(c4)OCO5)cccc3C(=O)N([C@H](C)CO)C[C@@H]2C)cc1 | 2.68% (inactive) |
| Oc1ccc(/C=N/NC2=NCCCCC2)c(O)c1 | -2.33% (inactive) |
| O=S(=O)(O)Oc1c[nH]c2ccccc12 | 95.8% (active) |
| S=c1[nH]nc(NCCc2ccccc2)s1 | -4.61% (inactive) |
| COc1ccc(/C=N/Nc2nc3ccccc3c(=O)[nH]2)cc1 | 12% (inactive) |
| CCOC(=O)c1cc(NC(=O)c2cccnc2)ccn1 | -6.76% (inactive) |
| O=C(Nc1ccccc1Cl)/C(Cl)=C(\Cl)S(=O)c1ccccc1 (stereo not drawn) | 123% (active) |
| Cc1c(C(=O)Nc2cccc(S(=O)(=O)N3CCOCC3)c2)oc2ccccc12 | -9.31% (inactive) |
| NC(=O)c1c(Nc2nc3c(F)cccc3s2)sc2c1CCCC2 | -4.14% (inactive) |

| SMILES | protection from apoptosis |
| --- | --- |
| COc1cccc(/C=N/Nc2ncc(C(F)(F)F)cc2Cl)c1O | 131% (active) |
| Cc1cccc(NC(=O)Nc2cccc(Oc3c(F)c(F)c(F)c(F)c3F)c2)c1 | 99.2% (active) |
| COc1ccc(-c2nn(-c3ccccc3)cc2/C=C\C(=O)Nc2ccc(C(=O)O)cc2)cc1 | 8.98% (inactive) |
| COc1ccccc1-c1oc2ccccc2c1C#CCCCCO | -5.68% (inactive) |
| CCc1ccc(OCC2c3cc(OC)c(OC)cc3CCN2C(C)=O)cc1 (stereo not drawn) | -2.37% (inactive) |
| Cn1nccc1C(=O)NC1CCCc2c1cnn2-c1ccc(F)cc1F (stereo not drawn) | 132% (active) |
| COc1ccc(CCNC(=O)/C(C#N)=C2\N=C(NC(=O)c3cccs3)c3ccccc32)cc1 | -2.09% (inactive) |
| O=C(N/N=C/c1ccccn1)c1cccnc1 | -0.0642% (inactive) |
| CC(OC(=O)c1c(F)cccc1F)C(=O)NCCC1=CCCCC1 (stereo not drawn) | -3.37% (inactive) |
| Cc1cc(C)c[n+](-c2nc3ccccc3nc2[N-]S(=O)(=O)c2cccs2)c1 | -3.34% (inactive) |
| CC(C)(C)OC(=O)NNc1c2ccccc2nc2ccccc12 | 24.9% (inactive) |
| Oc1c(CN2CCN(c3ccc(F)cc3)CC2)cc(Cl)c2cccnc12 | 111% (active) |
| O=C(c1ccc(OC2CCN(Cc3ccccn3)CC2)cc1)N1CCCCCC1 | -1.86% (inactive) |
| COc1ccccc1NC(=O)COC(=O)CNC(=O)C1CCCCC1 | -4.98% (inactive) |
| COc1cccc(CNCCc2c[nH]c3ccccc23)c1OCc1ccccc1F | 82.8% (active) |
| COc1ccc(CCNC(=O)COC(=O)C2CC2C)cc1 (stereo not drawn) | 0.884% (inactive) |
| O=C(COC(=O)Cc1ccc([N+](=O)[O-])cc1)NC1CCCCCC1 | -5.89% (inactive) |
| Cc1cc(N2CCCC2)ccc1NC(=O)COc1ccc(Cl)cc1 | -16.4% (inactive) |
| Cc1cc(C)nc(N/N=C/c2ccc([N+](=O)[O-])o2)n1 | -3.24% (inactive) |
| COc1cccc(/C=N/Nc2ccc(Cl)nn2)c1 | 0.496% (inactive) |
| Cn1c(=O)[nH]c(=O)c2c1nc(N1CCN(C(c3ccccc3)c3ccccc3)CC1)n2CCO | 99.9% (active) |
| c1ccc2c(CCN3CCNC[C@H]3Cc3cccc4ccccc34)cccc2c1 | 1.24% (inactive) |

| SMILES | protection from apoptosis |
| --- | --- |
| CCn1ccnc1CN(C)C(=O)c1cc(COc2ccc(-n3cncn3)cc2)on1 | -3.2% (inactive) |
| C/C(=N\NC(=O)Cc1ccc(F)cc1)c1ccc(F)cc1 | -1.1% (inactive) |
| C[C@H](CO)N1C[C@H](C)[C@@H](CN(C)S(=O)(=O)c2ccc(F)cc2)Oc2ccc(NC(=O)CCC(F)(F)F)cc2C1=O | -4.6% (inactive) |
| COc1cc(SC)ccc1C(=O)NNC(=O)C1COc2ccccc2O1 (stereo not drawn) | -1.75% (inactive) |
| OCCNc1nc(Nc2ccc(Cl)c(Cl)c2)nc2ccccc12 | 89.8% (active) |
| COc1cccc(CC(=O)Nc2nc(-c3ccc(OC)c(OC)c3)cs2)c1 | -4.99% (inactive) |
| CC(=O)Nc1ccc(NC(=O)COc2ncnc3ccccc23)cc1 | 1.06% (inactive) |
| COc1cc(OC)cc(C(=O)N[C@H](C(=O)NNC(=O)c2ccc(Br)cc2)C(C)C)c1 | -4.34% (inactive) |
| Cc1ccc(C2CC(c3cccc(Br)c3)n3nc(N)nc3N2)cc1 (stereo not drawn) | 91.3% (active) |
| Cc1cc(N2CCN(S(=O)(=O)c3ccc(C)c(C)c3)CC2)c2ccccc2n1 | 10.4% (inactive) |
| CC(C)(C)OC(=O)C[C@@H]1C/C=C\C[C@@H](CC(=O)N[C@H](CO)Cc2ccccc2)C(=O)NC[C@@H](c2ccccc2)OC1=O | 6.98% (inactive) |
| CCOC(=O)[C@H]1[C@H]2COc3cc(OC)ccc3[C@@H]2N2C(=O)CN(Cc3ccc(Cl)cc3)C(=O)[C@@]12C | -0.794% (inactive) |
| Fc1ccc2cnc(-c3ccccc3)cc2c1 | -4.87% (inactive) |
| CC1CCCCC1NCC(=O)Nc1ccccc1C(=O)Nc1ccccc1 (stereo not drawn) | 4.75% (inactive) |
| Cn1c(=O)[nH]c(=O)c2c1nc(N1CCN(CCO)CC1)n2CCSc1nc2ccccc2s1 | 2.68% (inactive) |
| CCOCCCNc1nc(-c2ccccc2)nc2ccccc12 | 4.15% (inactive) |
| COc1ccc(NC(=O)CN(C)CC(=O)Nc2cccc(C(F)(F)F)c2)cc1 | -3.94% (inactive) |
| Cc1ccc(Nc2c3c(nc4ccccc24)CCC3)cc1 | 82.4% (active) |
| COc1ccc(S(=O)(=O)N2CCOCC2)cc1NC(=O)CSc1nnc(NC2CC2)s1 | 0.467% (inactive) |
| CCN1CCN(C(c2cccnc2)c2cc(Cl)c3cccnc3c2O)CC1 (stereo not drawn) | 92.4% (active) |
| CCC(=O)/C(=C(/O)c1ccccc1)c1nc2ccccc2[nH]1 | -5.02% (inactive) |
| CCNC(=S)N1CCN(S(=O)(=O)c2ccc(Cl)s2)CC1 | -2.64% (inactive) |
